Data reported in paper PMC5540273 (PLoS ONE, 2017).
“And” between values parts separate entries of the source, which are not always exact repeats. Identical values can stand only once. Like-named read-outs stand apart in the source and are kept apart here.

Assays:
Conditions in all cases: concentration: 1 μM, replicates: in singlicate, n = 1
[1] = system: T1, p38-beta
T1 construct: gene MAPK11

[2] = system: p38-delta
[3] = system: T2, p38-gamma
T2 construct: gene MAPK12
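Further: KINOMEscan kinase panel screen.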

Row | SMILES | %Inh [1] [%] | %Inh [2] [%] | %Inh [3] [%] | %Inh ([1]; 1 µM) | %Inh ([2]; 1 µM) | %Inh ([3]; 1 µM)
1 | COc1cc2ncnc(Nc3ccc(OCc4ccccc4Br)c(Cl)c3)c2cc1OC.Cl [GI261590] | 0 | 54 | 0 |  |  | 
2 | CSc1nn2c(=O)cc(N3CCOCC3)nc2n1Cc1cccc(Cl)c1Cl [GSK2347225] | 0 | 59 | 16 |  |  | 
3 | FC(F)(F)c1cc(Nc2nccc(-c3c(-c4ccc(Cl)cc4)nn4ncccc34)n2)ccc1Cl [GW829351] | 0 | 0 | 0 |  |  | 
4 | Cl.O=S(=O)(c1cccc(F)c1)c1ccc(Nc2ncnc3cc(Br)sc23)cc1Cl [GSK306886] | 0 | 26 | 8 |  |  | 
5 | COc1ccc(Nc2nccc(N3CCC(NC(=O)Nc4ccc5c(c4)OCO5)C3)n2)cc1 (stereo not drawn) [GSK1379745] | 0 | 14 | 3 |  |  | 
6 | Fc1ccc(-c2ncn(CCCNCc3ccccc3)c2-c2ccncc2)cc1 | 4 | 1 | 24 |  |  | 
7 | Cl.c1ccc(Cn2ccc3cc(Nc4ncnc5ccccc45)ccc32)cc1 [GW275568] | 0 | 30 | 8 |  |  | 
8 | O=C(NCCCN1CCCC1=O)c1cnc(NCc2cc(Cl)ccc2Cl)nc1NC1CCNCC1 | 0 | 42 | 18 |  |  | 
9 | FC(F)(F)c1ccc(-c2cc(-c3c[nH]nc3-c3ccccn3)ccn2)cc1 [GW599550] | 0 | 50 | 16 |  |  | 
10 | Clc1cccc(-c2nc(Nc3ccncc3)c3ccccc3n2)c1 [GW873004] | 0 | 17 | 0 |  |  | 
11 | C[C@H]1CC[C@@H](C(=O)Nc2ccccc2)CN1c1cc(-c2ccc3c(N)n[nH]c3c2)nc(N)n1 [GSK2283293] | 0 | 0 | 51 |  |  | 
12 | O=C(CCO)NCCn1ccc2ncnc(Nc3ccc(Oc4cccc(C(F)(F)F)c4)c(Cl)c3)c21 | 0 | 10 | 5 |  |  | 
13 | Fc1ccc(Nc2nccc(-c3c(-c4ccc(Cl)cc4)nn4ncccc34)n2)cc1F [GW829058] | 19 | 4 | 37 |  |  | 
14 | Cn1cc(-c2ccc3c(c2)CCN3C(=O)Cc2cccc(C(F)(F)F)c2)c2c(N)ncnc21 [GSK2606414] | 0 | 20 | 2 |  |  | 
15 | Clc1cc(Nc2ncnc3cc[nH]c23)ccc1OCc1ccccn1 | 26 | 37 | 22 |  |  | 
16 | CN1CCC(n2cnc(-c3ccc(F)cc3)c2-c2ccnc(NC3CCNCC3)n2)CC1 [SB-229482] | 23 | 38 | 38 |  |  | 
17 | Cl.Fc1ccccc1COc1ccc(Nc2ncnc3ccc(-c4nnc(C(F)(F)F)o4)cc23)cc1Cl [GW424170] | 0 | 29 | 17 |  |  | 
18 | CC(=O)Nc1n[nH]c2ncc(-c3ccccc3)cc12 [SB-548492] | 11 | 3 | 20 |  |  | 
19 | CCn1c(-c2ccncc2)nc2cnccc21 [SB-735216] | 11 | 4 | 20 |  |  | 
20 | Fc1cccc(COc2ccc(Nc3ncnc4sc(-c5ccc[nH]5)cc34)cc2Cl)c1 [GW707818] | 4 | 46 | 7 |  |  | 

Row | SMILES | %Inh [1] [%] | %Inh [2] [%] | %Inh [3] [%] | %Inh ([1]; 1 µM) | %Inh ([2]; 1 µM) | %Inh ([3]; 1 µM)
21 | Fc1cccc(COc2ccc(Nc3ncnc4nn5ccccc5c34)cc2Cl)c1 [GW689066] | 0 | 25 | 0 |  |  | 
22 | Nc1nccc2scc(-c3ccc4c(c3)CCN4C(=O)Cc3cc(F)ccc3F)c12 [GSK2587663] | 0 | 39 | 0 |  |  | 
23 | Cl.c1ccc(Cn2ncc3cc(Nc4ncnc5ccccc45)ccc32)cc1 [GW273749] | 0 | 39 | 0 |  |  | 
24 | COc1cc2c(Nc3cccc(NC(=O)c4ccccc4)c3)ncnc2cc1OCCCN1CCOCC1 [GSK223810] | 89 | 0 | 6 |  |  | 
25 | Cl.Cl.c1ccc(-c2cc3ccncc3cc2OC2CCNCC2)cc1 [GSK1122999] | 0 | 44 | 40 |  |  | 
26 | Cn1ccc2ncnc(Oc3ccc(NC(=O)Nc4cccnc4)c(Cl)c3)c21 | 0 | 0 | 21 |  |  | 
27 | CN1c2ccc(-c3ccc(C(=O)NCCO)cc3)cc2-c2[nH]ncc2S1(=O)=O | 4 | 9 | 10 |  |  | 
28 | CNc1nccc(-c2c(-c3ccc(F)cc3)ncn2CCCN2CCOCC2)n1 [SB-222516] | 15 | 0 | 4 |  |  | 
29 | O=c1cc(N2CCOCC2)nc2n(Cc3cccc(Cl)c3)ccn12 [GSK2296823] | 0 | 38 | 56 |  |  | 
30 | Cc1ccc(C)c(NC(=O)NCCNc2ccnc(Nc3ccc(F)cc3)n2)c1 [GSK1379878] | 0 | 45 | 0 |  |  | 
31 | CC(C)(C)c1ccc(-n2cnc3c(N)ncnc32)cc1 [SKF-97263] | 0 | 11 | 32 |  |  | 
32 | O=C(Nc1n[nH]c2nc(-c3ccco3)c(Br)cc12)c1ccc(CN2CCCC2)cc1.O=C(O)[C@H](O)[C@@H](O)C(=O)O [SB-742352] | 0 | 0 | 10 |  |  | 
33 | COc1ccc(Nc2nccc(N3CCC(NC(=O)c4cccc(NC(C)=O)c4)C3)n2)cc1 (stereo not drawn) [GSK1379732] | 0 | 22 | 7 |  |  | 
34 | Cn1ccc2ncnc(Nc3ccc(Oc4cccc(Cl)c4)c(Cl)c3)c21 | 22 | 40 | 8 |  |  | 
35 | CNc1nccc(-c2c(-c3ccc(F)cc3)ncn2C2CCN(C)CC2)n1 [SB-222903] | 13 | 9 | 0 |  |  | 
36 | Nc1nc(-c2ccc3c(N)n[nH]c3c2)cc(N2CCC[C@@H](C(=O)Nc3ccccc3)C2)n1.O=C(O)C(F)(F)F.O=C(O)C(F)(F)F [GSK2288359] | 0 | 18 | 27 |  |  | 
37 | COC(=O)c1cccc(NC(=O)NCCNc2ccnc(Nc3ccc(F)cc3)n2)c1 [GSK1379883] | 0 | 40 | 0 |  |  | 
38 | O=C(Nc1ccccc1F)NC1CCN(c2ccnc(Nc3ccc(F)cc3)n2)C1 (stereo not drawn) [GSK1379722] | 0 | 38 | 0 |  |  | 
39 | FC(F)(F)c1ccc(-c2nn3ncccc3c2-c2ccnc(Nc3cccc(C(F)(F)F)c3)n2)cc1 [GW828205] | 0 | 3 | 41 |  |  | 
40 | O=C(Nc1ccccc1)Nc1ccc(Oc2ccc3nccn3n2)cc1 | 0 | 2 | 30 |  |  | 

Row | SMILES | %Inh [1] [%] | %Inh [2] [%] | %Inh [3] [%] | %Inh ([1]; 1 µM) | %Inh ([2]; 1 µM) | %Inh ([3]; 1 µM)
41 | Cc1ccc(O)cc1Nc1cc(C(F)(F)F)nc2ccc(-c3ccncc3)cc12 [GW630823] | 0 | 7 | 31 |  |  | 
42 | N#Cc1ccc(Oc2ccc(Nc3ncnc4cc[nH]c34)cc2Cl)cc1 | 14 | 3 | 10 |  |  | 
43 | c1ccc(-c2ccc3c(-c4ccnc(Nc5ccc6c(c5)OCCO6)n4)cnn3n2)cc1 [GW818941] | 0 | 26 | 0 |  |  | 
44 | OCCOCCn1ccc2ncnc(Nc3ccc(Oc4cccc(Cl)c4)c(Cl)c3)c21 | 0 | 0 | 0 |  |  | 
45 | O=C(c1ccc(-c2cc(-c3c[nH]nc3-c3ccccn3)ccn2)cc1)N1CCCC1 [GW792479] | 20 | 0 | 66 |  |  | 
46 | Clc1ccc(-c2cc(-c3c[nH]nc3-c3ccccn3)ccn2)cc1 [GW681251] | 0 | 25 | 0 |  |  | 
47 | COC(=O)c1c(-c2ccccc2)c2cc(Cl)ccc2c(=O)n1Cc1ccc(S(C)(=O)=O)cc1 | 0 | 21 | 23 |  |  | 
48 | Fc1cccc(COc2ccc(Nc3ncnc4cc[nH]c34)cc2Cl)c1 | 13 | 28 | 20 |  |  | 
49 | Cc1cccc(-c2nc(Nc3ccc4[nH]nnc4c3)c3ccccc3n2)n1 [GW867587] | 0 | 0 | 0 |  |  | 
50 | COc1ccc(-c2nc3n(c2-c2ccncc2)CCC3)cc1 [SKF-104493] |  |  |  | 33% and 40% | 5% and 43% | 21% and 8%
51 | Cl.Cn1ccc(-c2cccc(Nc3ccnc4cc(-c5nccs5)ccc34)c2)n1 [GW525701] | 0 | 23 | 14 |  |  | 
52 | Cc1ccc(NC(=O)c2cccc(C#N)c2)cc1-c1ccc(C(=O)Nc2ccncc2)cc1 [GSK1398463] | 9 | 48 | 26 |  |  | 
53 | CSc1ccc(NC2=C(c3ccccc3Cl)C(=O)NC2=O)cc1 [SB-342411] | 0 | 0 | 35 |  |  | 
54 | CCCc1ccc(S(=O)(=O)NC2CCN(c3ccnc(Nc4ccc(OC)cc4)n3)C2)cc1 (stereo not drawn) [GSK1379737] | 0 | 26 | 31 |  |  | 
55 | NC(=O)c1sc(-n2cnc3ccccc32)cc1OCc1ccccc1F [GSK1024306] | 1 | 0 | 0 |  |  | 
56 | Cc1cc(N2CCC(NS(=O)(=O)c3ccc(F)cc3)CC2)nc(Nc2cccc(C#N)c2)n1.O=C(O)C(F)(F)F [GSK1653537] | 0 | 8 | 0 |  |  | 
57 | C[C@@H]1CCN(C(=O)CO)C[C@@H]1N(C)c1ncnc2[nH]ccc12 | 5 | 13 | 1 |  |  | 
58 | CC(C)(C)OC(=O)NC1CCCN(c2cc(-c3ccc4c(N)n[nH]c4c3)nc(N)n2)C1 (stereo not drawn) [GSK2286096] | 0 | 47 | 0 |  |  | 
59 | CCc1nc(-c2cccc(N(C)S(=O)(=O)c3ccccc3)c2)c(-c2ccnc(Nc3ccc(N4CCN(C(C)=O)CC4)nc3)n2)s1 [GSK1645895] | 0 | 7 | 0 |  |  | 
60 | COc1ccc(-c2oc3ncnc(N)c3c2-c2ccc(OC)cc2)cc1 [SB-589132] | 0 | 42 | 8 |  |  | 
